PubChem BioAssay AID1159580 (chemical genetic matrix, 2015)
In all, about 5,500 compounds went through this assay and about 2,000 (36%) were called active. Not shown: some 18% with an inconclusive outcome. No stated cut-off is given here; in the data, active means normalized growth mostly below about 0.91 (no sharp cut-off); inconclusive means no clear call, values can overlap the other calls; inactive means mostly above about 0.92. Some of the results follow.

Test: chemical genetic growth profiling, strain panel (AID 1159580);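 further: tested at 20 µM; growth read once vehicle control cultures reached saturation at 30 °C; 1 = growth at the plate median or of vehicle wells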
Settings: S. cerevisiae deletion strains, growth OD

Measured: normalized growth

CN1CCc2cc3c(cc2[C@H]1C1OC(=O)c2c1ccc1c2OCO1)OCO3 (stereo not given in full)
inactive: locus YAL021C, strain ccr4, stronger effect = lower value 1.01 | locus YAL026C, strain drs2, stronger effect = lower value 0.989 | locus YAL030W, strain snc1, stronger effect = lower value 0.982 | locus YBL061C, strain skt5, stronger effect = lower value 0.982 | locus YBR009C, strain hhf1, stronger effect = lower value 0.989 | locus YBR023C, strain chs3, stronger effect = lower value 0.972 | locus YBR171W, strain sec66, stronger effect = lower value 0.997 | locus YBR231C, strain swc5, stronger effect = lower value 0.993 | locus YBR279W, strain paf1, stronger effect = lower value 0.993 | locus YCL011C, strain gbp2, stronger effect = lower value 0.985 | locus YCL016C, strain dcc1, stronger effect = lower value 0.981 | locus YCL061C, strain MRC1, stronger effect = lower value 0.993 | locus YCL069W, strain vba3, stronger effect = lower value 0.986 | locus YCR088W, strain abp1, stronger effect = lower value 0.98 | locus YDL005C, strain med2, stronger effect = lower value 0.988 | locus YDL040C, strain nat1, stronger effect = lower value 0.99 | locus YDR001C, strain nth1, stronger effect = lower value 0.986 | locus YDR069C, strain doa4, stronger effect = lower value 0.974 | locus YDR137W, strain rgp1, stronger effect = lower value 0.971 | locus YDR159W, strain sac3, stronger effect = lower value 0.976 | locus YDR195W, strain ref2 0.957 | locus YDR297W, strain sur2, stronger effect = lower value 0.987 | locus YDR334W, strain swr1, stronger effect = lower value 0.981 | locus YDR335W, strain msn5, stronger effect = lower value 0.996 | locus YDR392W, strain spt3, stronger effect = lower value 0.905 | locus YEL003W, strain gim4, stronger effect = lower value 0.991 | locus YEL037C, strain rad23, stronger effect = lower value 0.971 | locus YEL061C, strain CIN8 (second series), stronger effect = lower value 0.973 | locus YER015W, strain faa2, stronger effect = lower value 0.982 | locus YER016W, strain bim1, stronger effect = lower value 0.989 | locus YER111C, strain swi4, stronger effect = lower value 0.991 | locus YER155C, strain BEM2 (second series), stronger effect = lower value 0.968 | locus YFR010W, strain ubp6, stronger effect = lower value 0.977 | locus YGL167C, strain pmr1, stronger effect = lower value 0.98 | locus YGL173C, strain kem1, stronger effect = lower value 0.988 | locus YGL227W, strain vid30, stronger effect = lower value 0.976 | locus YGL240W, strain doc1, stronger effect = lower value 0.983 | locus YGL253W, strain hxk2, stronger effect = lower value 0.987 | locus YHR013C, strain ard1, stronger effect = lower value 0.959 | locus YHR027C, strain rpn1, stronger effect = lower value 0.993 | locus YHR030C, strain SLT2, stronger effect = lower value 0.985 | locus YHR079C, strain IRE1, stronger effect = lower value 0.989 | locus YHR142W, strain chs7, stronger effect = lower value 1.01 | locus YJL092W, strain hpr5, stronger effect = lower value 0.991 | locus YJL095W, strain BCK1 (second series), stronger effect = lower value 0.988 | locus YJL095W, strain BCK1, stronger effect = lower value 0.987 | locus YJL115W, strain asf1, stronger effect = lower value 0.983 | locus YJL129C, strain trk1, stronger effect = lower value 0.975 | locus YJL154C, strain vps35, stronger effect = lower value 0.985 | locus YJL164C, strain tpk1, stronger effect = lower value 1.01 | locus YJL166W, strain qcr8, stronger effect = lower value 0.999 | locus YJL187C, strain SWE1, stronger effect = lower value 0.986 | locus YJR066W, strain TOR1, stronger effect = lower value 0.93 | locus YKL160W, strain elf1, stronger effect = lower value 1.01 | locus YKR026C, strain gcn3, stronger effect = lower value 0.979 | locus YKR091W, strain srl3, stronger effect = lower value 0.99 | locus YLL001W, strain dnm1, stronger effect = lower value 0.987 | locus YLL026W, stronger effect = lower value 0.983 | locus YLL041C, strain sdh2, stronger effect = lower value 0.994 | locus YLR027C, strain aat2, stronger effect = lower value 0.976 | locus YLR113W, strain HOG1, stronger effect = lower value 0.987 | locus YLR221C, strain rsa3, stronger effect = lower value 0.989 | locus YLR258W, strain gsy2, stronger effect = lower value 0.988 | locus YLR262C, strain YPT6 (second series), stronger effect = lower value 0.97 | locus YLR320W, strain mms22, stronger effect = lower value 0.993 | locus YLR342W, strain FKS1, stronger effect = lower value 0.983 | locus YLR357W, strain rsc2, stronger effect = lower value 0.997 | locus YLR370C, strain arc18, stronger effect = lower value 0.983 | locus YLR384C, strain iki3, stronger effect = lower value 0.976 | locus YML120C, strain ndi1, stronger effect = lower value 0.981 | locus YMR058W, strain fet3, stronger effect = lower value 0.969 | locus YMR125W, strain sto1, stronger effect = lower value 0.973 | locus YMR129W, stronger effect = lower value 0.995 | locus YMR205C, strain PFK2, stronger effect = lower value 0.98 | locus YMR231W, strain pep5, stronger effect = lower value 0.987 | locus YNL071W, strain lat1, stronger effect = lower value 0.989 | locus YNL183C, strain NPR1, stronger effect = lower value 0.94 | locus YNL209W, strain ssb2, stronger effect = lower value 0.985 | locus YNL248C, strain rpa49, stronger effect = lower value 0.993 | locus YNL322C, strain KRE1 (second series), stronger effect = lower value 0.987 | locus YNR049C, strain mso1, stronger effect = lower value 0.99 | locus YOR001W, strain rrp6, stronger effect = lower value 1.01 | locus YOR070C, strain gyp1, stronger effect = lower value 0.973 | locus YOR080W, strain dia2, stronger effect = lower value 0.994 | locus YOR083W, strain WHI5, stronger effect = lower value 1.01 | locus YOR106W, strain vam3, stronger effect = lower value 0.99 | locus YOR231W, strain MKK1, stronger effect = lower value 0.977 | locus YOR265W, strain rbl2, stronger effect = lower value 0.99 | locus YOR270C, strain vph1, stronger effect = lower value 0.947 | locus YOR290C, strain snf2, stronger effect = lower value 0.974 | locus YPL051W, strain arl3, stronger effect = lower value 1 | locus YPL078C, strain atp4, stronger effect = lower value 1.01 | locus YPL106C, strain sse1, stronger effect = lower value 0.967 | locus YPL240C, strain hsp82, stronger effect = lower value 0.996 | locus YPL256C, strain CLN2, stronger effect = lower value 0.968
